High-throughput results: PubChem BioAssay, National Center for Advancing Translational Sciences (NCATS)
PI5P4Ka inh = PI5P4K alpha (human) kinase inhibition | P48426 | PI5P4Kalpha enzyme, ADP-Glo luminescence, 60 min; hits give low values | max response, % | 1.2% of 330,000 active | AID 652105; active means max response of -50% or lower; inconclusive means between -30% and -50%; inactive means -30% or higher; further: value at the top dose of about 77 µM
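Reactions run in 0.038 M HEPES pH 7.4, 0.28 mM EGTA, 0.1% CHAPS and 5% DMSO, with PI5P4Kalpha, substrate, compound and 5 microM ATP final, one hour at room temperature. Readout is ADP-Glo luminescence.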
USP1 inh = blocks the human USP1/UAF1 deubiquitinase complex | recombinant USP1/UAF1, Ub-Rhodamine cleavage fluorescence | Potency, µM (series often up to 57.1 µM), for the others: top-dose activity change, negative = inhibition, usual class: inhibitors | 0.23% of 390,000 active | AID 743255; further: potency means the concentration at half of the fitted maximal effect; nearly all actives have a fitted effect of over 60% in size
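High-throughput fluorogenic screen: 1nM USP1/UAF1 complex, Ub-Rho substrate 150nM final, 50mM HEPES pH 7.8 with 0.5mM EDTA, 0.1 mg/ml BSA, 1mM TCEP and 0.01% Tween-20.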
USP2a block = blocks human ubiquitin-specific protease USP2a | O75604 | USP2 core, Ub-CHOP2 coupled fluorogenic reporter, 485/531 | Potency, µM (doses to about 38.3 µM), without a hit: top-dose activity change, negative = inhibition, most hits filed as inhibitors | 0.01% of 330,000 active | AID 463254;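 further: potency means the concentration at half of the fitted maximal effect; plate controls were DMSO wells for no effect and full inhibition by NEM control for full effect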
Target sequence (O75604 whole entry, looked up): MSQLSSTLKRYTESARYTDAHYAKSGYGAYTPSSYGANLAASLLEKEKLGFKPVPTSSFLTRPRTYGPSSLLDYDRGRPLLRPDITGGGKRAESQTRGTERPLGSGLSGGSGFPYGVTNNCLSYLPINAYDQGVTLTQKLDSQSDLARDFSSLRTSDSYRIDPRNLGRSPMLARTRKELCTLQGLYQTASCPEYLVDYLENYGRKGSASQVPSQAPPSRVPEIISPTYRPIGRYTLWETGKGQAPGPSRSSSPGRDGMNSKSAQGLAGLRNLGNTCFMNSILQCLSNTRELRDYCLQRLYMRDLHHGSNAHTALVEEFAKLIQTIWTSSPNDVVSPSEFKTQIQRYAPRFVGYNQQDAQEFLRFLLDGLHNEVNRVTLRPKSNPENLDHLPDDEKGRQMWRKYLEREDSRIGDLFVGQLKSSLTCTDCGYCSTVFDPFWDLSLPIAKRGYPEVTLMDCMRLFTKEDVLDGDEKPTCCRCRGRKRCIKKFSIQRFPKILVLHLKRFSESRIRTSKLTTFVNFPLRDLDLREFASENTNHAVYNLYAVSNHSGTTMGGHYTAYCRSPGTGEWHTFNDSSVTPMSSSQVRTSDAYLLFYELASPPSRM
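Deubiquitinase activity read as fluorescence (485/531 nm) after Ub-CHOP2 cleavage activates the enterokinase reporter on its substrate; USP2 core 10nM, Ub-CHOP2 and substrate 25nM each, 30min compound preincubation then 60min RT; data normalized to NEM, curves fitted.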
PLK1 PBD block = blocks phosphopeptide binding to human PLK1 polo-box domain; Plk1 PBD binding of FITC phosphopeptide, fluorescence polarization; Potency, µM, for inactives: max response, negative = inhibition, usual class: inhibitors; 2.8% of 360,000 active; AID 720504; further: potency means the concentration at half of the fitted maximal effect; series mostly up to about 57 µM; nearly all actives have a fitted effect of over 65% in size
WRN helicase inh = blocks human WRN helicase | 0.46% of 360,000 active | WRN helicase unwinding, fluorescent forked duplex, kinetic | Q14191 | Potency, µM (titrated, usually from 114 µM), without a hit: top-dose activity change, negative = inhibition, most hits filed as inhibitors; further: potency means the concentration at half of the fitted maximal effect; nearly all actives have a fitted effect of over 55% in size
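WRN at 20 nM final preincubated with compound 15 min at room temperature; reaction started with 100 nM fluorophore/quencher forked duplex oligonucleotide and 2 mM ATP final. Unwinding followed kinetically by red fluorescence (ex 525, em 598 nm).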
* marks the source's active call; other numbers are inactive results; [ ] = remark or other dose. A selection: hits, their analogues and other compounds. The true share with any hit is near 3.3%. Unless noted, the call rests on the fitted dose curve; in most records, active means well fitted curve in the direction sought with a large enough effect; inconclusive means small, poorly fitted or top-dose-only effect, or another doubt; inactive means no such curve, though single readings can be large; an effect the other way counts as inactive or inconclusive. Unless noted, on the % scale 0 is the no-effect control and ±100 the full control effect.

Screening CCOC(=O)Cn1nc(C)c(NC(=O)COc2ccc(Cl)cc2C)c1C returned USP1 inh -9%.
Screening CC(C)=CCc1c(O)c(CC=C(C)C)c2c(c1O)C(=O)CC(c1ccc(O)cc1)O2 (centres undefined) returned PI5P4Ka inh -29, USP1 inh -9%, USP2a block 0%, PLK1 PBD block -3% and WRN helicase inh -15%.
Screening O=C(CN1C(=O)COc2ccc(S(=O)(=O)N3CCCCCC3)cc21)Nc1cccc(Cl)c1 returned USP1 inh -10%.
For CC(=O)Nc1ccc(SCCCC(=O)c2ccccc2)cc1 the results were PI5P4Ka inh -6, USP1 inh 9%, USP2a block 0%, PLK1 PBD block 13µM* and WRN helicase inh -13%.
`O=C1/C(=C/c2ccco2)SC(=S)N1CCC(=O)N1CCCCC1CCO` (centres undefined) gave PI5P4Ka inh inconclusive, USP1 inh inconclusive, USP2a block 1%, PLK1 PBD block inconclusive and WRN helicase inh 56µM*.
Screening COCc1cc(/C=N\NC(=O)Cc2ccc(OC)cc2)ccc1OC returned PI5P4Ka inh 3, USP1 inh -13%, USP2a block 0%, PLK1 PBD block -7% and WRN helicase inh 9%.
COc1ccc(NC(=O)Cn2nnc(C(=O)NCc3ccc4c(c3)OCO4)c2N)c(OC)c1 was read as PI5P4Ka inh -14, USP1 inh -20%, USP2a block 1%, PLK1 PBD block 21µM* and WRN helicase inh -5%.
O=C(O)c1ccc2c(c1)C(=O)N(CCc1ccccc1)C2=O was read as PI5P4Ka inh -65*, USP1 inh -27%, USP2a block 2%, PLK1 PBD block -1% and WRN helicase inh 0%.
Screening CCOC(=O)C(=CNNc1cccc(Cl)c1)C(=O)OCC returned PI5P4Ka inh 9, USP1 inh 0%, USP2a block 0%, PLK1 PBD block 9.5µM* and WRN helicase inh 50µM*.
O=C(NCC(c1ccco1)S(=O)(=O)c1cccs1)c1ccc(Cl)cc1 (centres undefined) was read as USP1 inh 2%.
`Cc1ccc(NC(=O)Cn2c(=O)cc(-c3ccccc3)c3c(C)nn(C)c32)c(Cl)c1` gave USP1 inh -29%.
For Cc1ccc(C(=O)N2CCc3ccccc32)cc1[N+](=O)[O-] the results were PI5P4Ka inh 4, USP1 inh -29%, USP2a block -1%, PLK1 PBD block 30µM* and WRN helicase inh -6%.
Clc1ccccc1OCCSc1nnc(-c2cccs2)o1 was read as USP1 inh -16%.
For O=C1CNc2ccc(C(=O)N3CCN(c4ccccn4)CC3)cc2N1 the results were PI5P4Ka inh -7, USP1 inh inconclusive, USP2a block 0%, PLK1 PBD block 24µM* and WRN helicase inh -4%.
CC(=O)c1cccc(NC(=O)c2sc(-n3nc(C)c(Cc4ccc5c(c4)OCO5)c3C)nc2C)c1 was read as USP1 inh -26%.
Screening CCc1cccc(NC(=O)c2nc(-c3ccncc3)no2)c1 returned USP1 inh -9%.
Screening CCOC(=O)C1=C(C)N(CCCC(=O)O)C(=O)NC1c1ccc(OC)cc1 (centres undefined) returned PI5P4Ka inh -71*, USP1 inh -25%, USP2a block 0%, PLK1 PBD block -13% and WRN helicase inh -4%.
`COc1ccc(OC)c(CNC(=O)c2ccc(Sc3ccc(C)cc3)c(N)c2)c1` gave USP1 inh 14%.
CC1=NNC(=O)/C1=C\c1cn(-c2ccccc2)nc1-c1ccccc1 was read as PI5P4Ka inh 10, USP1 inh -23%, USP2a block 0%, PLK1 PBD block 6µM* and WRN helicase inh 3%[57.1 µM].
`CC(=O)c1ccc(S(=O)(=O)NCC(=O)N2CCN(C/C=C/c3ccccc3)CC2)cc1` gave PI5P4Ka inh -1, USP1 inh 2%, USP2a block 0%, PLK1 PBD block 27µM* and WRN helicase inh -4%.
Screening Cc1ccccc1NC1=C/C(=N\S(=O)(=O)c2ccc(C(=O)O)cc2)c2ccccc2C1=O returned PI5P4Ka inh -29, USP1 inh 1.3µM*, USP2a block -3%, PLK1 PBD block -28% and WRN helicase inh -34%[57.1 µM].
